Source: PubChem
DT40 TDP1 CPT: DT40-hTDP1 cell growth loss with CPT; chicken DT40 Tdp1-/-;hTDP1 cells + 20 nM CPT, ATP luminescence, 48 h; AID 686979; 420,000 tested, 12% active; Potency, µM (titrated, usually from 46.2 µM), inactives show top-dose activity change, negative = growth inhibition, usual class: inhibitors; further: on the % scale 0 is the no-effect control and ±100 the full control effect; nearly all actives have a fitted effect of over 55% in size
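Cell growth measured by CellTiter-Glo luminescence after a minimum 48 h, 37 C compound exposure with 20 nM CPT in Tdp1-knockout DT40 cells stably expressing hTDP1, seeded 400/well; qHTS titration format.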
TDP1 block: TDP1 (human) enzyme inhibition; recombinant TDP1, AlphaScreen DNA substrate cleavage; 350,000 tested, 0.28% active; Potency, µM (top dose mostly 130 µM), without a hit: at the top dose activity change, negative = inhibition, usual class: inhibitors; further: on the % scale 0 is the no-effect control and ±100 the full control effect; nearly all actives have a fitted effect of over 40% in size
Target sequence (Q9NUW8 whole entry, looked up): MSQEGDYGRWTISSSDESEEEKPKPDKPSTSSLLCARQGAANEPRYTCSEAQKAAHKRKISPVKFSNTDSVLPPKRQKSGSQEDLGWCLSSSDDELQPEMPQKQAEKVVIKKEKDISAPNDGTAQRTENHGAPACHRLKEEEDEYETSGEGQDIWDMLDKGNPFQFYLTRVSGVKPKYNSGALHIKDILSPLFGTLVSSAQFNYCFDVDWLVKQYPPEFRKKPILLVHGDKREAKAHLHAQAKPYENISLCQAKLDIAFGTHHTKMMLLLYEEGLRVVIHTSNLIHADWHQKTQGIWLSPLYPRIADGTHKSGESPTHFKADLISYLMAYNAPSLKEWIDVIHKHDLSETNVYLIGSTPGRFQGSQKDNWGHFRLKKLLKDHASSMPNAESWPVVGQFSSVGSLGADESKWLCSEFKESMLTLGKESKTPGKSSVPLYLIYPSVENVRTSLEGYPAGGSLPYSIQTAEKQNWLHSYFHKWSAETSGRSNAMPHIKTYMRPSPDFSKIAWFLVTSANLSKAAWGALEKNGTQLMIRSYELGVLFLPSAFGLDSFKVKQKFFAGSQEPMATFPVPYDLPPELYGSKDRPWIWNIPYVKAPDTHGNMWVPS
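Signal: AlphaScreen proximity between streptavidin donor and anti-FITC acceptor beads on intact substrate. Reaction: Tdp1 1 nM, substrate 15 nM final, 5 min RT after 15 min compound preincubation.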
DT40 TDP1 no CPT: qHTS for Inhibitors of human tyrosyl-DNA phosphodiesterase 1 (TDP1): qHTS in cells in absence of CPT; DT40 Tdp1-/- hTDP1 cells, no CPT, ATP luminescence, 48 h; Potency, µM (series often up to 46.2 µM), inactives show at the highest dose activity change, negative = growth inhibition, most hits filed as inhibitors; 420,000 tested, 15% active; AID 686978, 2013; further: on the % scale 0 is the no-effect control and ±100 the full control effect; nearly all actives have a fitted effect of over 55% in size
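Chicken DT40 Tdp1-/- cells stably complemented with human TDP1 were seeded at 400 cells/well with DMSO in place of 20 nM camptothecin. After compound pinning, cells grew at least 48 hr at 37 °C; viability read by CellTiter-Glo luminescence.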
ClpP mod: qHTS Assay for Activators of ClpP. Potency, µM (series often up to 57.5 µM), for inactives: top-dose activity change, negative = active. ATP-dependent Clp protease proteolytic subunit (Bacillus subtilis (strain 168)), P80244. 340,000 tested, 1.9% active. purified B. subtilis ClpP, FRET peptide cleavage, 20 min. AID 651965, 2013; active means well fitted falling curve with a large enough effect; inconclusive means small, poorly fitted or top-dose-only effect; inactive means no such curve, though single readings can be large or run the other way; further: the source files actives as falling curves though it sought activators and does not explain the sign; nearly all actives have a fitted effect of over 65% in size
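Purified B. subtilis ClpP, 10 microg/mL final in Tris/HCl pH8 with KCl, BSA, glycerol and Tween-20, cleaved an Abz/nitrotyrosine-quenched decapeptide. Fluorescence (ex 320, em 430) was read at 0 and 20 min at room temperature. Delta was normalized to 5.8 microM ADEP and DMSO/no-enzyme controls.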
* marks the source's active call; other numbers are inactive results; ? = inconclusive; · = no result shown; [ ] = remark or other dose. In the library only some 17% were active in any assay of this set; here they are far more common. Unless noted, the call rests on the fitted dose curve; in most records, active means well fitted curve in the direction sought with a large enough effect; inconclusive means small, poorly fitted or top-dose-only effect, or another doubt; inactive means no such curve, though single readings can be large; an effect the other way counts as inactive or inconclusive. Potency means the concentration at half of the fitted maximal effect.

SMILES	DT40 TDP1 CPT	TDP1 block	DT40 TDP1 no CPT	ClpP mod
COC(=O)N1C(=O)[C@@](c2ccccc2)(C2CCCCC2)N1C(=O)OC	?	·	18.4µM*	-0.1%
COc1ccc(CCNC(=O)CSc2nc(-c3ccc(F)cc3)cc(C(F)(F)F)n2)cc1OC	18.4µM*	-4.2%	?	1.4%
NC(CO)c1csc(Nc2ccc(C(=O)c3ccccc3)cc2)n1 (stereo not given)	-1.9%	·	?	0.3%
CN(CCOc1ccc(Br)cc1)CC(O)COc1ccc(C#N)cc1 (stereo not given)	?	7.2%	4.11µM*	2.5%
COc1ccc(NC(=O)Cc2coc3cc(C)cc(C)c23)c(OC)c1	20.6µM*	4.9%	?	4.1%
COc1ccc(C(=O)n2nc(-c3ccc(Cl)cc3)nc2NCc2ccco2)cc1	?	1.1%	?	0.7%
C=CCNC(=S)N1CCN(C2CCCCC2)CC1	-5.4%	-6.8%	-0.3%	·
Cc1cc(Nc2cccc(Cl)c2)nc2ccc(NC(=O)Cc3ccc(Cl)cc3)cc12	18.4µM*	-5.0%	?	3.7%
COc1cc(Cl)c(CN2CCC(CO)(CCOc3ccccc3)CC2)cc1OC	?	·	?	0.2%
COc1ccc(-c2c[n+](CC(=O)c3cccs3)c3n2CCC3)cc1	25.9µM*	·	16.4µM*	-1.8%
CC(C)(C)c1ccc(S(=O)(=O)NC(=O)C2(C)CCN2C(=O)Cc2ccccc2Cl)cc1 (stereo not given)	-12.5%	·	-2.4%	-1.1%
Cc1ccc(S(=O)(=O)c2cc3ccccc3nc2N)cc1	-12.6%	-2.4%	-22.7%	·
O=c1[nH]cnc(O)c1C1C=CC=CC=C1	-28.5%	·	?	-0.7%
Nc1ncnc2c1C1(CCCCC1)Cc1ccccc1-2	?	5.5%	?	15.8µM*
Cc1cccc2nc(-c3cccc(NC(=O)Cc4ccccc4)c3)cn12	?	2.6%	?	28.2µM*
CCCc1n(CC)c2ccccc2[n+]1CC(O)COC1CCCCC1 (stereo not given)	5.17µM*	4.9%	4.11µM*	·
NC(COCc1ccccc1)c1csc(Nc2ccc(C(=O)NCCO)cc2)n1 (stereo not given)	?	·	?	-22.2%
COc1ccc(Nc2ccc3cc(S(=O)(=O)N4CCCC4)ccc3n2)cc1Cl	20.6µM*	2.6%	20.6µM*	4.8%
CCCn1c(N)c(C(=O)CN(C)CC(=O)Nc2ccc(C)cc2)c(=O)[nH]c1=O	-10.1%	0.2%	-23.8%	·
COc1cccc(-n2c(-c3ccccc3F)nc3c(cnn3-c3ccc(C)cc3)c2=O)c1	16.4µM*	-7.0%	11.6µM*	?
Cc1sc2nc(SCC(=O)OC(C)C)n(C)c(=O)c2c1C	-26.7%	6.3%	23.1µM*	-2.7%
CCCCN(C(=O)c1ccc(OC)c([N+](=O)[O-])c1)c1c(N)n(CCC)c(=O)[nH]c1=O	-2.4%	6.1%	?	·
CCC1(c2ccccc2)NC(=O)N(CC(=O)NCc2ccccc2OC)C1=O (stereo not given)	2.0%	7.4%	0.2%	·
CN1C(=O)/C(=C\c2ccccc2F)Sc2ccc(C(=O)NC3CCN(Cc4ccccc4)CC3)cc21	18.4µM*	6.1%	23.1µM*	-7.1%
CSc1cccc(NC(=O)c2ccc(NC3=NC4CS(=O)(=O)CC4S3)cc2)c1 (stereo not given)	-13.9%	·	-18.8%	0.8%
Cc1ccc(C2=Nc3ccccc3N(CC(=O)Nc3ccccc3F)C(=O)C2)cc1C	23.1µM*	9.7%	25.9µM*	-2.6%
Cc1ccc(CNC(=O)CSc2nc3ccsc3c(=O)n2-c2ccc(C(=O)O)cc2)cc1	18.1%	0.5%	3.9%	-0.8%
Cc1noc(C)c1COC(=O)c1csc2c1CCC(C)C2 (stereo not given)	-29.4%	·	-25.5%	-1.1%
CCCCNC(=O)C(CC)Sc1nnc(-c2ccc(F)cc2)c(-c2ccc(F)cc2)n1 (stereo not given)	?	6.4%	?	?
COc1ccc(-c2nc3n(n2)C(c2cccnc2)C(C(N)=O)=C(C)N3)cc1 (stereo not given)	2.9%	2.9%	-18.2%	5.4%
